Test results: PubChem BioAssay
The source made the active and inactive calls.

How the values were obtained:
[1] = binders of probe aFSTL3 on microarray, primary screen, stem cell growth factor project, biochemical, small-molecule microarray, fluorescence 635/667 (AID 1064); conditions: higher = more signal;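 further: measures binding of the biotinylated anti-FSTL3 antibody to printed compounds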
[2] = binders from COS7 lysate, DM2A8 probe, primary screen, torsin A project, cell lysate, small-molecule microarray, fluorescence 635/667 (AID 1065); conditions: higher = more signal, COS7 lysate expressing mutant human TOR1A
[3] = binders of probe aFGF2 on microarray, primary screen, stem cell growth factor project, biochemical, small-molecule microarray, fluorescence 635/667 (AID 1067); conditions: higher = more signal;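 further: measures binding of biotinylated aFGF2 protein to printed compounds on slides; z-score merges feature fluorescence and signal-to-noise across triplicate slides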
[4] = binders of probe aFGF10 on microarray, primary screen, stem cell growth factor project, biochemical, small-molecule microarray, fluorescence 635/667 (AID 1071); conditions: higher = more signal;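 further: score merges 667 nm spot intensity and signal to noise from triplicate slides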
[5] = target: Neurogenic locus notch homolog protein 2 (Homo sapiens) (UniProt Q04721); assay: Notch2 binders on small-molecule microarrays, primary screen, biochemical, small-molecule microarray, 635 nm fluorescence, stem cell growth factors (AID 1073); conditions: Notch2 binding, higher = more signal
Neurogenic locus notch homolog protein 2 (Homo sapiens), sequence (Q04721 whole entry, looked up, canonical isoform): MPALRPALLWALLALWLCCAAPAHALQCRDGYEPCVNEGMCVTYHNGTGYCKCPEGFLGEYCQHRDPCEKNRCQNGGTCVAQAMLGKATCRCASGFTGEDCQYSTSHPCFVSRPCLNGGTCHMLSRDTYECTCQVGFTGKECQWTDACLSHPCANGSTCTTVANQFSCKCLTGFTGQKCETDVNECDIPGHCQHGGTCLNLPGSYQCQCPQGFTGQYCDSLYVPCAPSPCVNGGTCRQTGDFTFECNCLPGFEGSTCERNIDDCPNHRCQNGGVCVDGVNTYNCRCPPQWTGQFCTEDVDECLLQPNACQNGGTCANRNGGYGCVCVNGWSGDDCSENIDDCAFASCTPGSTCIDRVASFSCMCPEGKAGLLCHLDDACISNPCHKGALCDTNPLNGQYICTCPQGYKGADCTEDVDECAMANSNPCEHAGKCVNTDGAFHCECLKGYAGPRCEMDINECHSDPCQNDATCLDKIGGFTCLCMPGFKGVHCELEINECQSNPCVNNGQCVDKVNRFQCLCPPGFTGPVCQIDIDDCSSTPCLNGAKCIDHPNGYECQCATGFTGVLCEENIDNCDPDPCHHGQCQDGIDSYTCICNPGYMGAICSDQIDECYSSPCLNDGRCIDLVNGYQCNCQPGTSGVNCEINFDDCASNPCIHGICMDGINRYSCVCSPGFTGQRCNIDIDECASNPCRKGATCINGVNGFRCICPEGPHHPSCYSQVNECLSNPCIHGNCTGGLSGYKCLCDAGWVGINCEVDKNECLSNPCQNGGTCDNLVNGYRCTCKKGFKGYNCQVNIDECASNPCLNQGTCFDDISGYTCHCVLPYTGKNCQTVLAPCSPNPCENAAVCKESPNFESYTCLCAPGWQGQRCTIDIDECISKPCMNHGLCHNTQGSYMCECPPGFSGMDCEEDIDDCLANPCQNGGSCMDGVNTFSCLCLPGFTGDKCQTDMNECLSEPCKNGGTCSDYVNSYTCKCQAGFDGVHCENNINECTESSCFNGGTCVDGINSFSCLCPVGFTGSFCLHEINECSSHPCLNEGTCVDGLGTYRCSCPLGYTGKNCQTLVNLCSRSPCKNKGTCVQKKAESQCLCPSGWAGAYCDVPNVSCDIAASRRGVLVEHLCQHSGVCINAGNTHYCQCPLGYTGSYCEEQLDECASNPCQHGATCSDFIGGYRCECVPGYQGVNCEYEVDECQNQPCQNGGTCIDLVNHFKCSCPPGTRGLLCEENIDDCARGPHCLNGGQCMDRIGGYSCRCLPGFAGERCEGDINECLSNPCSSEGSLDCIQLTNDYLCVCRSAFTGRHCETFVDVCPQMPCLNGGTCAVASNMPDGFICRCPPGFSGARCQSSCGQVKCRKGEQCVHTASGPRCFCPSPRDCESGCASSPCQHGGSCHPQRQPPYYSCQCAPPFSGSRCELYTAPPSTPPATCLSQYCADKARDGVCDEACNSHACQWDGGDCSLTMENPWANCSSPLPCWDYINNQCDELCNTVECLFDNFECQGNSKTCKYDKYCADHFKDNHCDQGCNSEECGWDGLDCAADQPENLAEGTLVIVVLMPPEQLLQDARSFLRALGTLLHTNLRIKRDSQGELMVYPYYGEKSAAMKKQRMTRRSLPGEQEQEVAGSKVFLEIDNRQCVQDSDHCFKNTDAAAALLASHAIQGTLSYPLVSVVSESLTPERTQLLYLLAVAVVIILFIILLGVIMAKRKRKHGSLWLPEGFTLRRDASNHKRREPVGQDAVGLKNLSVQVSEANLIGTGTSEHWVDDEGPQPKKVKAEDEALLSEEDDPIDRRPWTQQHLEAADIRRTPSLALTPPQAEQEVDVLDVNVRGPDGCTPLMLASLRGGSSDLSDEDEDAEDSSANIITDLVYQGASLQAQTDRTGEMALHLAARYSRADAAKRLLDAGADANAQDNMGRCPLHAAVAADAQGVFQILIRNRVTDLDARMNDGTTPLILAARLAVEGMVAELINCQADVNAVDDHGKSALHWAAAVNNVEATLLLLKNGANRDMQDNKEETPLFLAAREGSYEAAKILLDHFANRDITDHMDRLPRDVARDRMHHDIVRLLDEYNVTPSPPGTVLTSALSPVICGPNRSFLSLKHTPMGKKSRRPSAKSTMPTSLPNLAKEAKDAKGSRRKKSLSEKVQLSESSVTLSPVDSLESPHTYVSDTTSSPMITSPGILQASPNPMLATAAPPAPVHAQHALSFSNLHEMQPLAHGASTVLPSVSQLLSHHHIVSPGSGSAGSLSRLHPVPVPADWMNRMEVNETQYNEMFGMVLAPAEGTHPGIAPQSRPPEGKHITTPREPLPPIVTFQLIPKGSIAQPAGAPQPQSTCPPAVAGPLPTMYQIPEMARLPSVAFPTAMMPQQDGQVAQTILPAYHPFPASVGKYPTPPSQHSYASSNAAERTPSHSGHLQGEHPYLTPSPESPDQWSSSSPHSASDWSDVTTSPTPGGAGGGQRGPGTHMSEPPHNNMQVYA

[6] = target: Pro-neuregulin-1, membrane-bound isoform (Homo sapiens) (UniProt Q02297); assay: NRG1 binders on small-molecule microarrays, primary screen, psychiatric disease protein project, biochemical, small-molecule microarray, fluorescence 635/667 (AID 1075); conditions: NRG1 binding, 635 nm fluorescence, higher = more signal;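 further: score combines 667 nm spot fluorescence with signal to noise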
[7] = system: Neuregulin-1 EGF-like domain; assay: binders of neuregulin-1 EGF-like domain, primary screen, biochemical, small-molecule microarray, 635 nm fluorescence (AID 1081); conditions: small-molecule microarray binding, higher = more signal;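 further: binding of the protein to compounds printed on small-molecule microarray slides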
[8] = FRG1 promoter luciferase signal modulators, primary screen, FRG1 inhibition for FSHD, cell-based, C2C12 myotubes, firefly/Renilla luciferase, luminescence (AID 1084); conditions: higher = more signal, called active from +8 up or from −8 down
[9] = binders of probe aFST on microarray, primary screen, stem cell growth factor project, biochemical, small-molecule microarray, fluorescence 635/667 (AID 1086); conditions: higher = more signal;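 further: score merges 667 nm fluorescence with signal-to-noise of each printed compound spot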
[10] = binders of probe aHhip on microarray, primary screen, stem cell growth factor project, biochemical, small-molecule microarray, fluorescence 635/667 (AID 1087); conditions: higher = more signal;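 further: score merges spot fluorescence at 667nm with spot signal to noise ratio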
[11] = system: PRMT1 (protein arginine N-methyltransferase 1); assay: PRMT1 binders on small-molecule microarrays, primary screen, biochemical, small-molecule microarray, 635 nm fluorescence (AID 1088); conditions: small-molecule microarray binding, higher = more signal;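 further: binding of Prmt1 protein to compounds spotted on small-molecule microarray slides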
[12] = yeast growth modulation, basal conditions, primary screen, YJM789 clinical isolate, OD600, 24 h (AID 1089);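 further: growth of clinical yeast isolate S. cerevisiae YJM 789 seeded 1000 cells per well; test concentration not given here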; conditions: S. cerevisiae YJM789 growth, higher = more signal, called active from +8 up or from −8 down
[13] = fission yeast growth modulation, primary screen, strain 972, OD600, 24 h, no modulator (AID 1090);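 further: basal condition with compound alone and no growth modifier present; test concentration not given here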; conditions: S. pombe 972 growth, higher = more signal, called active from +8 up or from −8 down
[14] = S. cerevisiae growth modulation with rapamycin, primary screen, strain BY4716, OD600, 96 h (AID 1091); conditions: higher = more signal, called active from +8 up or from −8 down; further: test concentration not given here
[15] = target: Torsin-1A-interacting protein 2 (Homo sapiens) (UniProt Q8NFQ8); assay: LULL1 binders on small-molecule microarray, primary screen, cell lysate, human LULL1 lysate, 635/667 nm fluorescence (AID 1092); conditions: hLULL1 lysate binding, 635 nm fluorescence, higher = more signal;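 further: probe is lysate of COS7 cells overexpressing human LULL1; score merges per-feature 667 nm fluorescence with signal-to-noise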
[16] = E. coli growth modulation, two-sided OD650, primary screen, E. coli filamentation project, strain DRC41, 24 h (AID 1093); conditions: OD650, 24 h, higher = more signal, called active from +8 up or from −8 down;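 further: MC1000 strain lacking acrAB efflux and sulA so SOS filamentation is blocked; test concentration not given here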
[17] = small-molecule microarray binders of probe aLefty2, primary screen, biochemical, biotinylated probe, 635/667 nm fluorescence (AID 1094); conditions: higher = more signal;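 further: score merges spot fluorescence near 667 nm with spot signal-to-noise ratio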
[18] = system: Noggin (protein binding on small-molecule microarray); assay: Noggin binders on small-molecule microarray, primary screen, biochemical, 635/667 nm fluorescence (AID 1095); conditions: 635 nm fluorescence, higher = more signal;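 further: score merges 667 nm feature fluorescence with signal to noise over triplicate slides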
[19] = target: Neurogenic locus notch homolog protein 3 (Homo sapiens) (UniProt Q9UM47); assay: NOTCH3 binders on small-molecule microarray, primary screen, biochemical, 635/667 nm fluorescence (AID 1096); conditions: NOTCH3 binding, 635 nm fluorescence, higher = more signal
Neurogenic locus notch homolog protein 3 (Homo sapiens), sequence (Q9UM47 whole entry, looked up): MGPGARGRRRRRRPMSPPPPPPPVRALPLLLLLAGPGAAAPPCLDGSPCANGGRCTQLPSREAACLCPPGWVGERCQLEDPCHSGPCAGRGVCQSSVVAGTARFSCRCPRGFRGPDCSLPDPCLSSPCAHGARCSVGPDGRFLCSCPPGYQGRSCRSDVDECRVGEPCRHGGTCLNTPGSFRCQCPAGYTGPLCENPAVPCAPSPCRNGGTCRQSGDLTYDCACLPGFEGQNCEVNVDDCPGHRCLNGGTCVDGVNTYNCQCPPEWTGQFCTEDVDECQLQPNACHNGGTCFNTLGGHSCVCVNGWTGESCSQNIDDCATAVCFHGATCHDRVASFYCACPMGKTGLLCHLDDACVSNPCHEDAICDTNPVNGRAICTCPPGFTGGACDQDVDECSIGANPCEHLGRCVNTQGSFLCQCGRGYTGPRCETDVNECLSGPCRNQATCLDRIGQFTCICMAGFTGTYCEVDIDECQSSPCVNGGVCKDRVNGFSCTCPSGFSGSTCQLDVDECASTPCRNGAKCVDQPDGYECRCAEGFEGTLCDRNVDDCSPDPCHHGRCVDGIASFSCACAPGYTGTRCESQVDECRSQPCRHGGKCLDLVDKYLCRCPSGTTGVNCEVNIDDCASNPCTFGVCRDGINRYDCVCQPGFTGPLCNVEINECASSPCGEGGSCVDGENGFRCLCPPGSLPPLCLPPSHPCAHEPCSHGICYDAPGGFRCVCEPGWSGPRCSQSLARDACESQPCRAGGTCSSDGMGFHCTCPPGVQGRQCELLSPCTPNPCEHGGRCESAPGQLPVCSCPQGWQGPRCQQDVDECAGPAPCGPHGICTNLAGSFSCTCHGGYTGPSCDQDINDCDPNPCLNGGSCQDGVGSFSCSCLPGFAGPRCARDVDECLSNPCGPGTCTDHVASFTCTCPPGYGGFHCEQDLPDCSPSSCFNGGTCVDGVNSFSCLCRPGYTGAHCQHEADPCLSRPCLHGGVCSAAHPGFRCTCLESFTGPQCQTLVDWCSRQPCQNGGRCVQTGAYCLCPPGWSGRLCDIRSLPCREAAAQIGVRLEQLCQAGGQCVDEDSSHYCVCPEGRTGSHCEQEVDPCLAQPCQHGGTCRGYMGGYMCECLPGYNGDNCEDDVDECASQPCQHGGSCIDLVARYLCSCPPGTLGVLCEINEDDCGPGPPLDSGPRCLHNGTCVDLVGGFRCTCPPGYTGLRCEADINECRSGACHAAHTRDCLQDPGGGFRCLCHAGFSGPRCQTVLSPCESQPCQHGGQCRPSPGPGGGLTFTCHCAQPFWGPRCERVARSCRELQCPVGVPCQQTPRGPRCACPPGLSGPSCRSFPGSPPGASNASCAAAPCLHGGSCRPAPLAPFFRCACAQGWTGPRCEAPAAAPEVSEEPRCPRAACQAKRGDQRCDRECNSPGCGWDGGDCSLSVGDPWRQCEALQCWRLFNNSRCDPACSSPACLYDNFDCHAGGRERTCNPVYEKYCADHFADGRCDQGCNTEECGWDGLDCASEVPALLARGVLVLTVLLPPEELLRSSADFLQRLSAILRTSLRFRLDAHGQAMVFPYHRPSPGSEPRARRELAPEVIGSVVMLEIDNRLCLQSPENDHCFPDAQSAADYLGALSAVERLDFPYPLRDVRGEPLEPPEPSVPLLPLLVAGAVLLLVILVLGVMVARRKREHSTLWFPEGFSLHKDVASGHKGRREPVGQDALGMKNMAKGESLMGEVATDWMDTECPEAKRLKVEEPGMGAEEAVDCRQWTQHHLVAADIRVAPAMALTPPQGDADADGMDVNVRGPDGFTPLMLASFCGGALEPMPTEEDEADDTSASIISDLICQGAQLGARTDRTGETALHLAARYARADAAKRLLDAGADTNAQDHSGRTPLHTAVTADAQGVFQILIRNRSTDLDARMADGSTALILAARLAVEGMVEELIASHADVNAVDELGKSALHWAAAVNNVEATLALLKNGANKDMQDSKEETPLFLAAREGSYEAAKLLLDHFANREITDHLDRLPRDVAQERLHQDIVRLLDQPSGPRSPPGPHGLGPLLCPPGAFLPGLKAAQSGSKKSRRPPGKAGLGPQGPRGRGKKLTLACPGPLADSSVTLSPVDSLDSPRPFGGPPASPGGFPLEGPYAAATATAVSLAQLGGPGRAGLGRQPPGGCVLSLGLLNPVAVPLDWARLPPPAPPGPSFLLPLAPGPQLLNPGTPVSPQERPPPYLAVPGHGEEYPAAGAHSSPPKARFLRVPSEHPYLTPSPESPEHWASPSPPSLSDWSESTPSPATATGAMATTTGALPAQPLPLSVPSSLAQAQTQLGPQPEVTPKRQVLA

[20] = small-molecule microarray binders of probe aEGFR, primary screen, biochemical, biotinylated probe, 635/667 nm fluorescence (AID 1097); conditions: higher = more signal;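 further: probe is a biotinylated anti-EGFR antibody binding compounds printed on slides; score combines fluorescence near 667 nm and signal to noise of each spot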

| SMILES | composite z-score [1] | composite z-score [2] | composite z-score [3] | composite z-score [4] | composite z-score [5] | composite z-score [6] | composite z-score [7] | z-score [8] | composite z-score [9] | composite z-score [10] | composite z-score [11] | z-score [12] | z-score [13] | z-score [14] | composite z-score [15] | z-score [16] | composite z-score [17] | composite z-score [18] | composite z-score [19] | composite z-score [20] |
| --- | --- | --- | --- | --- | --- | --- | --- | --- | --- | --- | --- | --- | --- | --- | --- | --- | --- | --- | --- | --- |
| Cc1ccc(S[C@]2(C(=O)NC(C)C)CC(=O)N(Cc3cc(C(F)(F)F)cc(C(F)(F)F)c3)[C@@H]2c2ccc(CO)cc2I)cc1 | 0.808 | -0.666 | -0.103 | -0.345 | -1.7 | 1.53 | 0.74 | -0.321 (inactive) | -0.666 | -0.0994 | 1.26 | -0.698 (inactive) | -2.47 (inactive) | 1.2 (inactive) | 2.04 | 0.715 (inactive) | -0.0544 | -0.147 | -0.513 | -0.317 |
| O=C/C=C/c1ccccc1Cl | 0.206 | -0.0907 | -0.093 | -0.0502 | -0.221 | 1.05 | -0.118 | 1.58 (inactive) | 0.224 | 0.171 | -0.284 | 1.68 (inactive) | -11 (active) | -0.6 (inactive) | 0.54 | 0.0791 (inactive) | -0.0336 | -0.479 | -0.709 | -0.18 |
| Cc1ccc([C@@H]2CC=C(C(=O)O)[C@H](c3ccccc3)N2S(=O)(=O)c2ccc(C)cc2)cc1 | 0.65 | 0.436 | 0.358 | 1.02 | 1.49 | 1.82 | 1.35 | -3.57 (inactive) | 0.549 | 0.0623 | 1.55 | -0.0782 (inactive) | -0.249 (inactive) | -0.269 (inactive) | 3.24 | -1.25 (inactive) | 0.755 | -0.971 | 0.673 | 0.0582 |
| Cc1ccc(S(=O)(=O)N[C@H]2COC(=O)CC=C[C@H](C)COC(=O)N[C@@H](C)C(=O)CC=C[C@@H]2C)cc1 | -0.667 | 1.16 | -0.22 | 0.168 | -0.0113 | -0.195 | 0.527 | 0.502 (inactive) | 0.0218 | 0.0053 | 0.67 | -0.11 (inactive) | -0.784 (inactive) | 0.978 (inactive) | -0.866 | 0.12 (inactive) | -0.215 | 1.18 | 0.354 | 0.0486 |
| O=C1OCCC/C=C\[C@H]2OC34C=CCN(CCN5CCOCC5)C(=O)[C@H]3N(CCCCCO)C(=O)[C@@H]4C12 (stereo not given in full) | -0.0623 | -0.658 | -0.174 | -0.156 | -0.822 | -0.179 | 0.65 | 1.48 (inactive) | -0.676 | -0.226 | -0.706 | -0.114 (inactive) | -0.359 (inactive) | -0.824 (inactive) | -0.701 | -0.763 (inactive) | -0.221 | -0.987 | 0.0233 | -0.281 |
